# Screens: PubChem BioAssay, National Center for Advancing Translational Sciences (NCATS)
# Rows were chosen to be rich in hits. Some 8.1% of all compounds tested hit in one or more screens of this group.
# MCF10A rerep – induces DNA re-replication in MCF 10a normal breast cells; MCF 10A DNA re-replication, Hoechst nuclear intensity, 48 h; Potency, µM (doses to about 46.1 µM), usual class: activators; 2.9% of 350,000 active; also: nearly all actives have a fitted effect of over 50% in size
# SW480 rerep – DNA re-replication induction in SW480 cells | SW480 DNA re-replication, Hoechst DNA content imaging, 48 h | AID 624297 | Potency, µM (highest dose often 46.1 µM), hits mostly activators | 1.8% of 340,000 active; also: nearly all actives have a fitted effect of over 55% in size
#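 DNA re-replication was detected as more nuclei of elevated Hoechst intensity after 48 hr exposure to compound (23 nL pinned per well of 250 cells).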
# ELG1 repair inh – ELG1-dependent DNA repair inhibition; Potency, µM (series often up to 46.1 µM), most hits filed as inhibitors; 2.3% of 330,000 active; AID 504467; HEK293T ELG1-luciferase reporter, luminescence, 16 h; DNA damage induced by 5-fluorouridine; also: nearly all actives have a fitted effect of over 55% in size
#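 DMSO vehicle served as the neutral condition. Each well held 2,000 cells given 5-fluorouridine plus compound; after 16 hr at 37 °C/5% CO2, ONE-Glo was added and luciferase measured 30 min later.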
# KB-V1 cytotox – kills drug-selected multidrug resistant KB-V1 cells; KB-V1 MDR cells viability, CellTiter-Glo, 72 h; Potency, µM (doses to about 46.1 µM), actives largely listed as cytotoxic; 3.4% of 400,000 active; also: nearly all actives have a fitted effect of over 60% in size
#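 Cytotoxicity via CellTiter-Glo luminescence after 72 h compound exposure at 37 degrees C. Cells: drug-selected KB-V1 line, DMEM phenol-red free plus 10% FBS. Compounds tested at multiple concentrations; normalized data fitted to concentration-effect curves.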
# KB-3-1 cytotox – kills parental KB-3-1 adenocarcinoma cells; KB-3-1 viability, CellTiter-Glo ATP luminescence, 72 h; Potency, µM (series often up to 46.1 µM), usual class: cytotoxic; 1.4% of 400,000 active; AID 1347075; also: nearly all actives have a fitted effect of over 60% in size
#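 KB-3-1 parental drug-naive adenocarcinoma cells in DMEM/10% FBS, incubated 72 h at 37 C with pin-transferred compounds across a concentration series. Viability by CellTiter-Glo luminescence; concentration-response curves fitted after normalization.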
# A number is an active result; i = inactive; ? = inconclusive; nt = no result shown. Calls follow the shape of the dose curve; as a rule, active = well fitted curve in the direction sought with a large enough effect; inconclusive = small, poorly fitted or top-dose-only effect, or another doubt; inactive = no such curve, though single readings can be large; an effect the other way counts as inactive or inconclusive.
SMILES,MCF10A rerep,SW480 rerep,ELG1 repair inh,KB-V1 cytotox,KB-3-1 cytotox
Cc1cc(C)c(S(=O)(=O)c2cccc(C)c2C)c(=O)[nH]1,i,i,i,i,i
CCCN(C(=O)CSCc1ccc(Cl)cc1)c1c(N)n(Cc2ccccc2)c(=O)[nH]c1=O,i,i,i,i,i
Cc1ccc(CN(C)C(=O)c2cccc(S(=O)(=O)N3CCc4ccccc4C3)c2)o1,i,i,?,i,i
CCCNC(=O)CSc1nnc(NC(=O)C2CC(=O)N(c3ccccc3OC)C2)s1 (stereo unspecified),nt,nt,nt,i,i
S=C(Nc1cccc(Cl)c1)N(CCCN1CCCC1)Cc1cccn1Cc1ccc(Cl)cc1,?,i,i,12µM,?
CC1CCN(CCc2nc3cc(NC(=O)COc4ccc([N+](=O)[O-])cc4)ccc3n2C)CC1,?,20.6µM,i,i,?
CCc1ccc(-c2cc3c(=O)n(CC(=O)N4CCCC4)nc(C)n3n2)cc1,?,i,i,i,i
CCOC(=O)[C@]12CCCC=C1N(Cc1ccc3c(c1)OCO3)C(=O)[C@H](CC(=O)NCCc1ccccc1OC)C2,nt,nt,nt,23.1µM,?
COc1ccc(NC(=O)/C(N=Nc2cc(S(=O)(=O)Nc3ccc(OC)cc3)ccc2OC)=C(\C)O)cc1,0.581µM,i,i,i,?
O=C(Nc1ccc(S(=O)(=O)N2CCOCC2)cc1)c1ccco1,i,i,i,i,i
S=C(NCc1ccc(Cl)cc1)Nc1ccc(Cl)cc1Cl,?,i,i,i,i
O=C(O)c1ccc(N/N=C/c2cc3cc4c(cc3nc2Cl)OCCO4)cc1,13µM,?,?,i,i
Cc1cccc(-c2ccc3ncnc(NCc4cccs4)c3c2)c1,i,i,?,i,13µM
Cc1cc(C)nc(Sc2nc(C)nc3c2oc2ccccc23)n1,?,?,?,?,21µM
C#CCOc1nc2c(c(=O)n(C)c(=O)n2C)n1Cc1ccccc1,i,i,18.3µM,i,i
CCN1C(=O)[C@H]2[C@@H](c3ccc(-c4cccc(Cl)c4)c(OC)c3)N[C@@](CC(C)C)(C(=O)OC)[C@H]2C1=O,5.8µM,?,i,i,?
Cc1ccc(-n2c(C)nc3c(cnn3-c3ccccc3Cl)c2=O)cc1C,i,i,i,20.6µM,?
O=C1NC(=S)N/C1=C/c1cccc([N+](=O)[O-])c1O,i,i,i,i,?
Cc1ccc2nc(NCCO)nc(-c3ccccc3)c2c1,?,?,i,11.6µM,i
CC1CCCN(CCOCCOc2ccc(Cl)cc2Br)C1 (stereo unspecified),i,?,i,16µM,?
CC1CCN(S(=O)(=O)c2cccc(C(=O)O)c2)CC1,i,i,i,i,i
NC(=O)C(c1ccccc1)(c1ccccc1)[C@@H]1CCN(CCc2ccc3c(c2)CCO3)C1,i,i,nt,nt,nt
Cc1cc(N)n2ncc(-c3ccccc3)c2n1,i,i,?,i,i
COc1ccc(-n2nc3ccc(N)cc3n2)cc1,nt,nt,nt,i,i
CCOc1ccc(C(=O)N(CN2CCCC2=O)c2ccccc2)cc1,i,i,i,i,i
SMILES,MCF10A rerep,SW480 rerep,ELG1 repair inh,KB-V1 cytotox,KB-3-1 cytotox
COc1cc(OC)cc(-c2nc3ccccc3c(=O)n2OC(=O)c2ccccc2C)c1,16µM,i,?,?,i
N#C/C(=N\Nc1ccc(S(=O)(=O)N2CCc3ccccc32)cc1)C(N)=S,i,i,6.5µM,i,?
Cc1cccc(Nc2nc(N)c([N+](=O)[O-])c(NCc3ccccc3)n2)c1,18µM,?,?,18µM,i
COc1cccc(C(C(=O)NCc2ccccc2)N2CCN(C(=O)C3CCCO3)CC2)c1OC (stereo unspecified),nt,nt,nt,i,i
COc1ccc(Cn2nnnc2CN(Cc2cc3ccc(C)cc3[nH]c2=O)C2CCCC2)cc1,i,i,12.6µM,?,i
Cc1ccc(S(=O)(=O)Nc2cccc(C(=O)NCC(c3ccco3)N3CCCC3)c2)cc1F (stereo unspecified),i,23.1µM,i,?,?
COc1ccc(-c2cc(C(=O)N(C)CC(=O)Nc3ccccc3Br)c3ccccc3n2)cc1OC,i,i,?,9.2µM,i
COCCn1c(C)cc(C(=O)COC(=O)/C=C/c2ccc(OC)cc2OC)c1C,i,i,i,i,i
Cc1nc(SCc2nc3ccccc3[nH]2)c2oc3ccc(Br)cc3c2n1,i,i,?,?,i
COc1ccc(C(=O)NCC(=O)N/N=C/c2cccc(OC(=O)c3ccco3)c2)cc1OC,3.3µM,i,i,?,i
COc1ccccc1NC(=O)CN1C(=O)CCSc2ccccc21,nt,nt,nt,?,i
COc1ccccc1CN(C)C(=O)c1cc(-c2cc(OC)c(OC)c(OC)c2)nc2ccccc12,?,i,5.8µM,?,i
CCOC(=O)C1C(C(=O)OC)=C(c2ccc(OC)cc2)c2ccccc2N1S(=O)(=O)C(F)(F)F (stereo unspecified),i,i,12µM,i,i
COc1ccccc1C(=O)OCc1c(-c2ccccc2)ncc2ccccc12,?,?,16µM,i,i
CN1CCN(S(=O)(=O)c2ccc(Cl)cc2)CC1,i,?,i,i,i
Cc1nn(-c2ccccc2)c(Cl)c1/C=C1/C(=N)N2N=C(C(C)C)SC2=NC1=O,i,i,i,i,i
CC(=O)C1CCC2C3CC=C4N(C)C(=O)CCC4(C)C3CCC12C (stereo unspecified),i,i,nt,?,i
CCCn1c2c(c(=N)c3c1CCC3)CCC2,i,i,18µM,i,?
CCOC(=O)CSC1=C(C#N)C(c2ccc3c(c2)OCO3)CC(=O)N1 (stereo unspecified),?,?,nt,?,7.3µM
O=C(N/N=C(\c1ccccc1)c1ccccn1)c1cccc([N+](=O)[O-])c1,i,i,?,i,?
CCOP(=O)(OCC)C(Nc1ccccc1)c1ccc2c(c1)OCO2 (stereo unspecified),i,i,?,?,i
CN(C)N1C(N)=C(C#N)C(c2ccccc2)C2=C1CC(C)(C)CC2=O (stereo unspecified),i,i,i,i,i
CCOC(=O)c1cnc(SCc2nc(N)nc(Nc3ccccc3OC)n2)nc1N,nt,nt,i,nt,nt
Cc1cc2ccc(C)c(C)c2nc1SCC(=O)c1cccs1,?,i,i,15µM,?
O=[N+]([O-])c1ccc(S(=O)(=O)N2CCN(c3nc(-c4cccs4)nc4ccccc34)CC2)cc1,nt,nt,nt,i,i
